This is an account of results in PubChem BioAssay (EPA / NIEHS).

Activity calls are given as the source filed them. The calls were made as follows: active = hit-call score of the fitted dose curve at least 0.9, where 1 is the maximum; inactive = score below 0.9.

Read-out in test [1]: Human Leukocyte Antigen - DR isotype (HLADR), HLA-DRA (gene 3122)
The test is described as follows: BSK_3C_HLADR: BioMAP Diversity Plus: 3C Assay for Human Leukocyte Antigen - DR isotype (HLADR) Biomarker Activity (AID 2283019). Conditions: primary human endothelial cells (HUVEC); actives raise or lower the signal. In short, it runs like this: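 Primary human umbilical vein endothelial cells (3C system) were dosed with compound and cell-surface HLA-DR was quantified by ELISA at 24 h. Activity was fitted bidirectionally against DMSO as negative control and baseline.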

Read-out in test [2]: Interleukin-8 (IL8), CXCL8 (gene 3576)
Kind of test: BSK_3C_IL8: BioMAP Diversity Plus: 3C Assay for Interleukin-8 (IL8) Biomarker Activity (AID 2283020). Conditions: primary human endothelial cells (HUVEC); actives raise or lower the signal. Put shortly:
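Primary human umbilical vein endothelial cells were dosed for 24 h. IL-8 was quantified by ELISA and fitted bidirectionally against DMSO. Cytotoxicity was assessed in parallel cultures by SRB staining at 560 nm.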

Read-out in test [3]: Monokine induced gamma interferon (MIG), CXCL9 (gene 4283)
Kind of test: BSK_3C_MIG: BioMAP Diversity Plus: 3C Assay for Monokine induced gamma interferon (MIG) Biomarker Activity (AID 2283021). As to conditions: primary human endothelial cells (HUVEC); actives raise or lower the signal. Put shortly:
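HUVEC primary endothelial cultures dosed with chemical; MIG quantified by ELISA at 24 h. Data fitted bidirectionally against DMSO control, with parallel SRB total-protein staining for cytotoxicity.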

Test [4] is described as follows: BSK_3C_SRB: Viability Assessment in the BioMAP Diversity Plus: 3C Assay (AID 2283023).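 Also: fitted both ways against DMSO so a hit may be signal rise or drop.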 As to conditions: primary human endothelial cells (HUVEC). In short, it runs like this:
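Primary human umbilical vein endothelial cells in the 3C system were read 24 h after compound dosing. Total protein was stained with 0.1% sulforhodamine B after 10% TCA fixation and read at 560 nm, with bidirectional fitting against DMSO as baseline.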

Read-out in test [5]: Matrix Metallopeptidase 1 (MMP1), MMP1 (gene 4312)
Kind of test: BSK_BE3C_MMP1: BioMAP Diversity Plus: BE3C Assay for Matrix Metallopeptidase 1 (MMP1) Biomarker Activity (AID 2283024). As to conditions: primary human bronchial epithelial cells; actives raise or lower the signal. In short, it runs like this: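 Human primary bronchial epithelial cells (BE3C system) dosed for 24 h; MMP-1 quantified by ELISA. Bidirectional fit against DMSO; cytotoxicity tracked in parallel cultures by SRB total-protein staining.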

Read-out in test [6]: Pselectin, SELP (gene 6403)
The test is described as follows: BSK_4H_Pselectin: BioMAP Diversity Plus: 4H Assay for Pselectin Biomarker Activity (AID 2283026). As to conditions: primary human endothelial cells (HUVEC); actives raise or lower the signal. Put shortly: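 Primary human umbilical vein endothelial cells were treated 24 h, and cell-surface P-selectin was then quantified by ELISA. Bidirectional fit versus DMSO; cytotoxicity checked in parallel cultures by SRB total-protein staining.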

Test [7] in a line: BSK_4H_SRB: Viability Assessment in the BioMAP Diversity Plus: 4H Assay (AID 2283027).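 Also: cells exposed to compound for 24 h before staining.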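 As to AC50: curves fitted both ways versus DMSO so AC50 may be loss or gain.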 As to conditions: primary human endothelial cells (HUVEC). In short, it runs like this: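 Human umbilical vein endothelial cells were dosed with chemical and, after 24 h, fixed with 10% TCA, stained with 0.1% sulforhodamine B, and read at 560 nm to give total protein as a cytotoxicity measure. Bidirectional fitting relative to DMSO control.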

A short description of test [8]: BSK_BE3C_SRB: Viability Assessment in the BioMAP Diversity Plus: BE3C Assay (AID 2283028). Conditions: primary human bronchial epithelial cells. In short, it runs like this: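 Human primary bronchial epithelial cells were exposed to test chemicals for 24 h. Total protein in parallel cultures was then measured by staining with 0.1% sulforhodamine B after 10% TCA fixation, with absorbance read at 560 nm. Activity was fitted bidirectionally against DMSO.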

Read-out in test [9]: Thrombomodulin, THBD (gene 7056)
The test is described as follows: BSK_3C_Thrombomodulin: BioMAP Diversity Plus: 3C Assay for Thrombomodulin Biomarker Activity (AID 2283029). As to conditions: primary human endothelial cells (HUVEC); actives raise or lower the signal. Put shortly:
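Human umbilical vein endothelial cells were exposed to chemicals for 24 h; cell-surface thrombomodulin quantified by ELISA, with bidirectional fitting against DMSO baseline.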

Read-out in test [10]: Urokinase-type plasminogen activator receptor (uPAR), PLAUR (gene 5329)
The test is described as follows: BSK_4H_uPAR: BioMAP Diversity Plus: 4H Assay for Urokinase-type plasminogen activator receptor (uPAR) Biomarker Activity (AID 2283030). As to conditions: primary human endothelial cells (HUVEC); actives raise or lower the signal. Put shortly:
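Primary human umbilical vein endothelial cells were exposed to chemical for 24 h before cell-surface uPAR was quantified by ELISA. Activity was fitted bidirectionally against the DMSO negative control baseline.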

Read-out in test [11]: Human Leukocyte Antigen - DR isotype (HLADR), HLA-DRA (gene 3122)
Kind of test: BSK_BE3C_HLADR: BioMAP Diversity Plus: BE3C Assay for Human Leukocyte Antigen - DR isotype (HLADR) Biomarker Activity (AID 2283032). As to conditions: primary human bronchial epithelial cells; actives raise or lower the signal. In short, it runs like this:
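Human primary bronchial epithelial cells (BE3C system) exposed to compound for 24 hours; cell-surface HLA-DR measured by ELISA, fitted bidirectionally relative to DMSO. Total protein by SRB in parallel cultures tracked cytotoxicity.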

Read-out in test [12]: Vascular cell adhesion molecule 1 (VCAM1), VCAM1 (gene 7412)
The test is described as follows: BSK_4H_VCAM1: BioMAP Diversity Plus: 4H Assay for Vascular cell adhesion molecule 1 (VCAM1) Biomarker Activity (AID 2283033). Conditions: primary human endothelial cells (HUVEC); actives raise or lower the signal. Put shortly: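 Primary human umbilical vein endothelial cells, 4H stimulation system, treated for 24 h; cell-surface VCAM-1 quantified by ELISA. Bidirectional fitting against DMSO; cytotoxicity tracked by SRB total-protein staining in parallel cultures.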

Read-out in test [13]: Interferon-gamma inducible Protein 10 (IP10), CXCL10 (gene 3627)
Kind of test: BSK_BE3C_IP10: BioMAP Diversity Plus: BE3C Assay for Interferon-gamma inducible Protein 10 (IP10) Biomarker Activity (AID 2283034). As to conditions: primary human bronchial epithelial cells; actives raise or lower the signal. Put shortly: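 Primary human bronchial epithelial cells, with IP-10 measured by ELISA 24 hours after chemical dosing. Bidirectional fit against DMSO; cytotoxicity checked by SRB total protein staining in parallel cultures.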

Read-out in test [14]: Monokine induced gamma interferon (MIG), CXCL9 (gene 4283)
Kind of test: BSK_BE3C_MIG: BioMAP Diversity Plus: BE3C Assay for Monokine induced gamma interferon (MIG) Biomarker Activity (AID 2283035). As to conditions: primary human bronchial epithelial cells; actives raise or lower the signal. In short, it runs like this:
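ELISA read-out of MIG in human lung bronchial epithelial primary cultures, 24 h post-dosing. Bidirectional curve fit vs DMSO baseline.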

Read-out in test [15]: Transforming growth factor beta 1 (TGFb1), TGFB1 (gene 7040)
Kind of test: BSK_BE3C_TGFb1: BioMAP Diversity Plus: BE3C Assay for Transforming growth factor beta 1 (TGFb1) Biomarker Activity (AID 2283036). As to conditions: primary human bronchial epithelial cells; actives raise or lower the signal. Put shortly: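 Primary human bronchial epithelial cells dosed with chemical; TGF-b1 measured by ELISA 24 h after dosing. Bidirectional curve fitting against DMSO negative control; SRB total-protein staining in parallel cultures gauged cytotoxicity.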

Read-out in test [16]: Plasminogen activator inhibitor-1 (PAI1), SERPINE1 (gene 5054)
The test is described as follows: BSK_BE3C_PAI1: BioMAP Diversity Plus: BE3C Assay for Plasminogen activator inhibitor-1 (PAI1) Biomarker Activity (AID 2283037). Conditions: primary human bronchial epithelial cells; actives raise or lower the signal. In short, it runs like this:
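Primary human bronchial epithelial cells (BE3C system) exposed 24 h; PAI-1 quantified by ELISA. Parallel sulforhodamine B staining of total protein flags cytotoxicity. Bidirectional fit versus DMSO.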

Read-out in test [17]: urokinase plasminogen activator (uPA), PLAU (gene 5328)
Kind of test: BSK_BE3C_uPA: BioMAP Diversity Plus: BE3C Assay for urokinase plasminogen activator (uPA) Biomarker Activity (AID 2283038).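 Also: uPA protein level quantified by ELISA in cell cultures; uPA read one day after compound addition.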 Conditions: primary human bronchial epithelial cells; actives raise or lower the signal. In short, it runs like this: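 Human primary bronchial epithelial cells were exposed to chemical for 24 h, then uPA levels were measured by ELISA. Responses were fitted bidirectionally against DMSO as negative control and baseline. Parallel SRB staining of total protein gauged overt cytotoxicity.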

Read-out in test [18]: Urokinase-type plasminogen activator receptor (uPAR), PLAUR (gene 5329)
The test is described as follows: BSK_BE3C_uPAR: BioMAP Diversity Plus: BE3C Assay for Urokinase-type plasminogen activator receptor (uPAR) Biomarker Activity (AID 2283039).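 As to outcome: cells exposed to compound for one day before measurement.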 Conditions: primary human bronchial epithelial cells; actives raise or lower the signal. In short, it runs like this: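 Primary human bronchial epithelial cells dosed for 24 h; uPAR quantified by ELISA with bidirectional fitting against DMSO. Overt cytotoxicity assessed in parallel cultures by SRB total-protein staining (0.1% SRB, 560 nm).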

Read-out in test [19]: Vascular endothelial growth factor receptor 2 (Homo sapiens) (UniProt P35968)
Kind of test: BSK_4H_VEGFRII: BioMAP Diversity Plus: 4H Assay for Vascular endothelial growth factor receptor 2 (VEGFR2) Biomarker Activity (AID 2283031). Conditions: primary human endothelial cells (HUVEC); actives raise or lower the signal. In short, it runs like this: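 Primary human umbilical vein endothelial cells in the BioMAP 4H system were dosed with test chemical, and 24 h later VEGFRII was measured by ELISA. Activity was fitted bidirectionally against DMSO as negative control and baseline.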

For the molecule `COCc1cnc(C2=NC(C)(C(C)C)C(=O)N2)c(C(=O)O)c1` (configuration not stated), the result in test [1], in test [2], in test [3], in test [4], in test [5] and in test [6] was inactive. Moreover, the result in test [7], in [8], in test [9], in test [10], in test [11] and in [12] was inactive. For the same molecule, the outcome in test [13], in [14], in test [15], in test [16], in test [17] and in test [18] was inactive.
Consider `CC1(C)C(C=C(Cl)Cl)C1C(=O)OC(C#N)c1cccc(Oc2ccccc2)c1` (configuration not stated), for which the result in [1], in test [2], in test [3], in test [5], in test [6] and in test [8] was inactive. Moreover, the result in [9], in [10], in test [19], in test [11], in test [12] and in [13] was inactive. The result in [14], in [15], in [16], in test [17] and in [18] was inactive. For the same molecule, the AC50 (commonly the concentration giving half of the maximal activity seen) in [4] was 8.06 µM (active); in [7] it was 14 µM (active).
For `CCCC(=NOCC)C1=C(O)CC(CC(C)SCC)CC1=O` (configuration not stated), the result in test [1], in test [2], in test [3], in test [4], in test [5] and in test [6] was inactive. Further, the result in test [7], in test [8], in test [9], in [10], in [11] and in test [13] was inactive. Besides, the outcome in [14], in test [15], in [16], in test [17] and in test [18] was inactive.
As to `COC(=O)NC(=S)Nc1ccccc1NC(=S)NC(=O)OC`, the AC50 in [1] was 14.2 µM (active); in test [9] it was 10.8 µM (active); in test [18], 1.46 µM (active). The outcome in [2], in test [3], in test [4], in test [5], in test [6] and in test [7] was inactive. Further, the outcome in test [8], in test [10], in [11], in test [13], in test [14] and in [15] was inactive. Besides, the outcome in test [16] and in test [17] was inactive.
Regarding `COc1cc(OC)nc(NC(=O)NS(=O)(=O)c2ncccc2OCC(F)(F)F)n1`, the outcome in [1], in [2], in test [3], in test [4], in [5] and in [6] was inactive. The result in test [7], in [8], in [9], in test [10], in test [11] and in test [13] was inactive. Moreover, the result in test [14], in test [15], in test [16], in [17] and in test [18] was inactive.
On to `CCN(CC)C(=O)C(C)Oc1cccc2ccccc12` (configuration not stated), for which the result in test [1], in test [2], in test [3], in test [6], in test [7] and in [8] was inactive. For the same molecule, the result in test [9], in test [10], in [19], in test [11], in test [12] and in test [13] was inactive. Moreover, the outcome in test [14], in test [15], in test [16], in [17] and in test [18] was inactive. Also, the AC50 in test [4] was 5.16 µM (active); in test [5], 5.25 µM (active).
